ATXN viability = Viability Counterscreen for Primary qHTS for Inhibitors of ATXN expression; S2 cells (HEK-293 line with an ATXN2-luciferase reporter) viability, CellTiter-Fluor protease fluorescence, 24 h; Potency, µM (series often up to 56.7 µM), usual class: cytotoxic; 400,000 compounds, 0.49% hits; further: potency means the concentration at half of the fitted maximal effect; nearly all actives have a fitted effect of over 40% in size
USP1-UAF1 inh = Inhibitors of USP1/UAF1: Primary Screen; Ubiquitin carboxyl-terminal hydrolase 1 (Homo sapiens), O94782; recombinant USP1/UAF1, Ub-Rhodamine cleavage fluorescence; Potency, µM (series often up to 57.1 µM), inactives show at the top dose activity change, negative = inhibition, most hits filed as inhibitors; 390,000 compounds, 0.23% hits; further: potency means the concentration at half of the fitted maximal effect; on the % scale 0 is the no-effect control and ±100 the full control effect; nearly all actives have a fitted effect of over 60% in size
Target sequence (O94782 whole entry, looked up): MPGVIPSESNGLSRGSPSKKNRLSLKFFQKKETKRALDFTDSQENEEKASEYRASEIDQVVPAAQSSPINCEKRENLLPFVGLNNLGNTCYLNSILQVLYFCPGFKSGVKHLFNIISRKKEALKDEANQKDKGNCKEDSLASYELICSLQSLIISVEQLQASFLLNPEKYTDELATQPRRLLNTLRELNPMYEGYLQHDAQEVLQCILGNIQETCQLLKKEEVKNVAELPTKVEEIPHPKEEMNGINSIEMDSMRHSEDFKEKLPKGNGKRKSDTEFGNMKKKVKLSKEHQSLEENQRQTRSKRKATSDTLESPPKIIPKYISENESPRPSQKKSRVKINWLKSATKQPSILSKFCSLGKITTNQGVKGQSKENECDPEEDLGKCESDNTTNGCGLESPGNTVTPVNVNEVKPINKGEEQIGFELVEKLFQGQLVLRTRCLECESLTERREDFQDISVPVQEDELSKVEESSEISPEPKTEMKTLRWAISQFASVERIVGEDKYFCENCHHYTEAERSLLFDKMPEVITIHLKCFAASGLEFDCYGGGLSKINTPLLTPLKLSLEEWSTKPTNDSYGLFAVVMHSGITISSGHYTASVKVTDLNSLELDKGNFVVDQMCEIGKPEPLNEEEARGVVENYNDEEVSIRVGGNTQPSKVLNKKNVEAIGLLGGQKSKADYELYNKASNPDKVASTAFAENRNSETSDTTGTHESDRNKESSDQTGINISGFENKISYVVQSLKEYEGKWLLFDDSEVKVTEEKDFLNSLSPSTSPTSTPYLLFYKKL
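Step one: compound is pinned into 1nM USP1/UAF1 in HEPES pH 7.8 buffer with TCEP. Step two: 15 min room-temperature incubation. Step three: Ub-Rho (150nM final) starts cleavage, tracked by fluorescence over six one-minute reads.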
IL1B secr inh = qHTS for Inhibitors of Inflammasome Signaling: IL-1-beta AlphaLISA Primary Screen; 360,000 compounds, 4.7% hits; activity change, % at 57.5 µM; AID 743279, 2014; THP-1 LPS/ATP IL-1B secretion, AlphaLISA, 16 h; stronger effect = lower value; in the data active means activity change below about -50%; inconclusive means mostly about -30% to -49%; further: on the % scale 0 is the no-effect control and ±100 the full control effect
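THP-1 cells pretreated 1 hr with compounds (up to 57.5 uM final), then stimulated with LPS (250 ng/mL final) plus ATP (1.25 mM final); secreted IL-1B measured by AlphaLISA after 16 hr, decreased signal indicating inhibition.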
ATXN2 expr inh = Primary qHTS for Inhibitors of ATXN expression; Potency, µM (series often up to 57 µM), for inactives: at the top dose activity change, negative = inhibition, usual class: inhibitors; 360,000 compounds, 0.72% hits; AID 1745845, 2022; HEK-293 ATXN2-luciferase reporter, luminescence, 24 h; further: potency means the concentration at half of the fitted maximal effect; on the % scale 0 is the no-effect control and ±100 the full control effect; nearly all actives have a fitted effect of over 55% in size
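qHTS (up to 57 uM final) was run with 24 h compound exposure of reporter cells at 37 °C. Each well was multiplexed: SteadyGlo luminescence measured ATXN2-luciferase expression after a fluorogenic Gly-Phe-AFC viability readout (25 uM final).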
USP2a block = qHTS Assay for Inhibitors of Ubiquitin-specific Protease USP2a Using CHOP2 as the Reporter | Ubiquitin carboxyl-terminal hydrolase 2 (Homo sapiens), O75604 | USP2 core, Ub-CHOP2 coupled fluorogenic reporter, 485/531 | Potency, µM (series often up to 38.3 µM), inactives show at the top dose activity change, negative = inhibition, most hits filed as inhibitors | 330,000 compounds, 0.01% hits | AID 463254, 2010;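 further: potency means the concentration at half of the fitted maximal effect; plate controls were DMSO wells for no effect and full inhibition by NEM control for full effect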
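Deubiquitinase activity read as fluorescence (485/531 nm) after Ub-CHOP2 cleavage activates the enterokinase reporter on its substrate; USP2 core 10nM, Ub-CHOP2 and substrate 25nM each, 30min compound preincubation then 60min RT; data normalized to NEM, curves fitted.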
* marks the source's active call; other numbers are inactive results; i = inactive; ? = inconclusive; . = not tested or not shown; [ ] = dose if it differs, or a comment. Only some compounds are listed: those with a hit (about 4.8% of all), similar ones and a draw of the others. Unless noted, the call rests on the fitted dose curve; in most records, active means well fitted curve in the direction sought with a large enough effect; inconclusive means small, poorly fitted or top-dose-only effect, or another doubt; inactive means no such curve, though single readings can be large; an effect the other way counts as inactive or inconclusive.

SMILES	ATXN viability	USP1-UAF1 inh	IL1B secr inh	ATXN2 expr inh	USP2a block
COc1ccc(C[C@H]2CN3C(=NC[C@H]3Cc3ccccc3)N2CCNC(=O)CCC2CCCCC2)cc1	35.5µM*	14.9%	-20.0	35.5µM*	1.4%
O=C1C=C(Nc2ccc(Cl)cc2)CC(c2ccc(Cl)cc2)C1 (centres undefined)	i	4.5%	-84.8*	?	-4.4%
Cc1ccc(-c2ccc(/C=N\NC(=O)C3C(=O)NCC3c3ccccc3)o2)cc1Cl (centres undefined)	?	-23.3%	-54.9*	?	-14.9%
O=C(CSc1nc(C2CCCCC2)nc2ccccc12)NCc1ccco1	i	-15.3%	-81.8*	-2.7%	-0.8%
CCN(CC)CCN(C(=O)CCS(=O)(=O)c1ccccc1)c1nc2cc(C)cc(C)c2s1	i	-23.1%	-101.8*	-29.6%	-0.3%
COc1ccc2sc(N(CCCN(C)C)C(=O)c3ccc(S(=O)(=O)N4CCc5ccccc5C4)cc3)nc2c1	?	1.2%	-118.3*	?	-14.7%
C=C1C(=O)[C@]23C[C@H]1CCC2[C@@]1(C)C(C[C@@H]3O)[C@](C)(C(=O)O)C[C@H](O)[C@@H]1O (some centres undefined)	i	.	1.1	2.6%	.
O=C(O)c1cccc(NC(=S)NC(NC(=O)c2cccc([N+](=O)[O-])c2)C(Cl)(Cl)Cl)c1 (centres undefined)	i	-21.9%	8.0	.	-9.7%
C=CC[C@@H](CC(=O)N(CCO)Cc1ccccc1)C(=O)N[C@H](COC(=O)[C@H](CC=C)CC(=O)OC(C)(C)C)Cc1c[nH]c2ccccc12	22.4µM*	?	-58.9*	?	-11.1%
CC(C)N(C(C)C)S(=O)(=O)c1ccc(N2CCc3ccccc3C2)nc1	?	-24.2%	-105.6*	-6.4%	-3.9%
CN(C)C(CNC(C(=O)Nc1ccc([N+](=O)[O-])cc1Br)c1ccccc1)c1ccccc1 (centres undefined)	i	-3.1%	-73.4*	-2.4%	1.9%
O=c1[nH]c(CN2CCN(c3ccc(O)cc3)CC2)nc2scc(-c3ccc(Cl)cc3)c12	i	-7.2%	0.0	.	-3.0%
CC1C(=O)OC(c2ccc(Cl)cc2)C(C)(C)C1=O (centres undefined)	i	5.6%	-0.4	-4.3%	5.4%
CC(C)Oc1ccc(CNC(=O)C2CCCCN2S(=O)(=O)c2ccc(F)cc2)cc1 (centres undefined)	i	?	.	7.9%	.
Cc1cc(NC(=O)C(C)SCC(=O)N(C)Cc2ccccc2F)no1 (centres undefined)	i	-19.9%	0.0	-13.4%	0.1%
COc1cc(CN2CCCC(n3cc(C(=O)N4CCCCC4)nn3)C2)cc(OC)c1OC (centres undefined)	i	.	.	.	.
CC(C)CNC(=O)c1cn(C2CCN(Cc3nc4ccccc4s3)CC2)nn1	i	.	.	.	.
COc1ccc(OCC(=O)N2c3ccc(C)cc3C3CN(C)CCC32)cc1 (centres undefined)	i	-8.7%	5.6	-26.4%[11.3 µM]	2.2%
CC1=NN(c2ccccc2)C(=O)C1=Cc1ccccc1	i	-23.8%	-20.5	.	.
O=[N+]([O-])c1ccc(N2CCCCC2)cc1SCCO	i	-20.4%	14.1	-32.0%	0.1%
COc1cccc(C(C(=O)NCC2CCCO2)N(C(=O)Cn2nnc3ccccc32)c2ccc(NC(C)=O)cc2)c1 (centres undefined)	i	-18.2%	-62.6*	0.0%	0.9%
CCCCCc1cc(=O)oc2c(C(CCN3CCCCC3)c3cc(OC)c(OC)c(OC)c3)c(OC)cc(OC)c12 (centres undefined)	20µM*	-25.2%	-3.4	31.6µM*	?
COc1ccc(N(C)S(=O)(=O)c2cccc(C(=O)NCc3ccc4c(c3)OCO4)c2)cc1	i	-11.0%	?	-20.1%	-5.2%
Cc1ccc(OCC(=O)N(Cc2ccco2)Cc2ccco2)cc1C	.	-28.0%	.	.	.
O=C(CCN1C(=O)/C(=C\c2ccccc2)SC1=S)Nc1ccc(C(=O)O)cc1	i	-15.8%	29.9	10.2%	-1.3%
SMILES	ATXN viability	USP1-UAF1 inh	IL1B secr inh	ATXN2 expr inh	USP2a block
O=C(Nc1c[nH]c(=O)[nH]c1=O)c1cc([N+](=O)[O-])cc([N+](=O)[O-])c1	i	-22.3%	-4.9	.	1.3%
CC1(C)CC(=O)C2=C(C1)OC(N)=C(C#N)C2c1cn(-c2ccccc2)nc1-c1ccccc1 (centres undefined)	i	-18.1%	-53.8*	26.5%	0.1%
COc1ccc(CCn2c(-c3ccco3)nc3ccccc3c2=O)cc1OC	?	-21.9%	-54.0*	-15.2%	-2.7%
O=C(Nc1nc(-c2ccccc2)cs1)c1ccc(N2CCOCC2)c([N+](=O)[O-])c1	?	-1.7%	?	12.6µM*	2.2%
COc1ccc(NC(C)=O)c([N+](=O)[O-])c1[N+](=O)[O-]	i	2.2%	-68.9*	-1.9%	.
COc1ccc(C(=O)CCNc2ccc3c(c2)OCCO3)cc1	i	-8.2%	-52.7*	15.0%	-2.7%
O=[N+]([O-])c1cc(Cc2ccccc2)cc(C=Nc2ccc(N3CCOCC3)cc2)c1O	i	25.1µM*	-22.0	1.0%	1.6%
O=C(c1ccc2ncsc2c1)N1CCN(c2ccccc2Cl)CC1	i	-6.0%	-66.1*	7.9%	2.3%
C=CC[C@@H](CC(=O)NCCO)C(=O)N[C@@H](COC(=O)[C@@H](CC=C)Cc1ccc(F)cc1)Cc1c[nH]c2ccccc12	?	?	-55.0*	-24.3%	1.9%
COc1cccc(C(NC(C)=O)c2nc(-c3cccc(C#N)c3)cs2)c1 (centres undefined)	i	.	-73.6*	-0.5%	.
CC(C)=CCC1C(=O)N(c2ccccc2)N(c2ccccc2)C1=O	i	.	.	?	.
C/C=C(\C)C(=O)NCCN1C2=NC[C@H](Cc3ccccc3)N2C[C@@H]1Cc1ccc(OC)cc1	i	-24.5%	?	-12.4%	.
O=C(c1ccc(F)cc1)N1CCC[C@H](c2nc(-c3ccc(F)cc3)no2)C1	.	.	.	15.8%	.
NC(=S)n1[nH]c(-c2ccc([N+](=O)[O-])cc2)c(N=Nc2ccc(Cl)cc2)c1=O	i	-26.7%	-91.8*	?	-0.4%
Cn1c(SCc2c(F)cccc2Cl)nc2ccccc2c1=O	i	-16.0%	-0.2	-2.1%	-4.1%
Cc1ccnn1CC(=O)N1CCOc2c(cc(-c3csc4ccccc34)cc2OC2CCOC2)C1 (centres undefined)	i	.	.	.	.
C[C@@H]1CN([C@H](C)CO)S(=O)(=O)c2ccc(-c3ccc(C#N)cc3)cc2O[C@H]1CN(C)C(=O)Nc1cc(F)ccc1F	?	4.8%	-8.5	15.8µM*	.
CC(C)c1ccc(NC(=O)Nc2nc(C(N)c3ccccc3Cl)cs2)cc1 (centres undefined)	.	.	-76.9*	?	.
O=C(O)[C@@H](O)[C@H](O)[C@H](O)[C@@H](O)C(=O)O (tested in a mixture with another compound)	i	.	.	.	.

Screening results as filed in PubChem BioAssay.
